Experimental data from PMC11006913.
Positions count from the first letter of the chain named.

Assays:
Assay in all cases: PBM; 200 nM protein, PBS
Conditions in all cases: dsDNA, one strand shown
SIX6 [1] = target: T1, SIX6 (Homo sapiens, UniProt O95475 114-200, L167I)
T1 sequence: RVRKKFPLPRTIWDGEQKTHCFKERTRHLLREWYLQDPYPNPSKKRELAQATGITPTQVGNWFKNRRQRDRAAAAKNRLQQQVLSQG

SIX6 [2] = target: T2, SIX6 (Homo sapiens, UniProt O95475 114-200, L143V)
T2 sequence: T1 sequence with L30V, I54L

SIX6 [3] = target: T3, SIX6 (Homo sapiens, UniProt O95475 114-200, H141N)
T3 sequence: T1 sequence with H28N, I54L

SIX6 [4] = target: T4, SIX6 (Homo sapiens, UniProt O95475 114-200, T165P)
T4 sequence: T1 sequence with T52P, I54L

SIX6 [5] = target: T5, SIX6 (Homo sapiens, UniProt O95475 114-200, L167M)
T5 sequence: T1 sequence with I54M

SIX6 [6] = target: T6, SIX6 (Homo sapiens, UniProt O95475 114-200, L143M)
T6 sequence: T1 sequence with L30M, I54L

SIX6 [7] = target: T7, SIX6 (Homo sapiens, UniProt O95475 114-200, L143I)
T7 sequence: T1 sequence with L30I, I54L

SIX6 [8] = target: T8, SIX6 (Homo sapiens, UniProt O95475 114-200, T165G)
T8 sequence: T1 sequence with T52G, I54L

SIX6 [9] = target: T9, SIX6 (Homo sapiens, UniProt O95475 114-200, T139Q)
T9 sequence: T1 sequence with T26Q, I54L

SIX6 [10] = target: T10, SIX6 (Homo sapiens, UniProt O95475 114-200, T165A)
T10 sequence: T1 sequence with T52A, I54L

SIX6 [11] = target: T11, SIX6 (Homo sapiens, UniProt O95475 114-200, L167V)
T11 sequence: T1 sequence with I54V

SIX6 [12] = target: T12, SIX6 (Homo sapiens, UniProt O95475 114-200)
T12 sequence: T1 sequence with I54L

SIX6 [13] = target: T13, SIX6 (Homo sapiens, UniProt O95475 114-200, T165I)
T13 sequence: T1 sequence with T52I, I54L

NKX3-2 [14] = target: NKX3-2 (Homo sapiens, UniProt P78367 192-278, P234S)
NKX3-2 [15] = target: NKX3-2 (Homo sapiens, UniProt P78367 192-278)
Chain of NKX3-2 (Homo sapiens, UniProt P78367 192-278) (P78367 192-278): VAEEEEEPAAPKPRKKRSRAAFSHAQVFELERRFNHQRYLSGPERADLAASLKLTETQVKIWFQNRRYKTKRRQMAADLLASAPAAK

Chain of NKX3-2 (Homo sapiens, UniProt P78367 192-278, P234S) (P78367 192-278 P234S): as the sequence (P78367 192-278) above, with P43S counted along it

TATCATCA
binding signal (SIX6 [1]): 10.9 upbm affinity estimate (log intensity, higher = more binding, comparable within an allelic series)
binding signal (SIX6 [2]): 10.3 upbm affinity estimate (log intensity, higher = more binding, comparable within an allelic series)
binding signal (SIX6 [3]): 10.8 upbm affinity estimate (log intensity, higher = more binding, comparable within an allelic series)
binding signal (SIX6 [4]): 9.94 upbm affinity estimate (log intensity, higher = more binding, comparable within an allelic series)
binding signal (SIX6 [5]): 10.5 upbm affinity estimate (log intensity, higher = more binding, comparable within an allelic series)
binding signal (SIX6 [6]): 10.8 upbm affinity estimate (log intensity, higher = more binding, comparable within an allelic series)
binding signal (SIX6 [7]): 10.2 upbm affinity estimate (log intensity, higher = more binding, comparable within an allelic series)
binding signal (SIX6 [8]): 10.8 upbm affinity estimate (log intensity, higher = more binding, comparable within an allelic series)
binding signal (SIX6 [9]): 10.9 upbm affinity estimate (log intensity, higher = more binding, comparable within an allelic series)
binding signal (SIX6 [10]): 10.8 upbm affinity estimate (log intensity, higher = more binding, comparable within an allelic series)
binding signal (SIX6 [11]): 10.6 upbm affinity estimate (log intensity, higher = more binding, comparable within an allelic series)
binding signal (SIX6 [12]): 10.7 upbm affinity estimate (log intensity, higher = more binding, comparable within an allelic series)
binding signal (SIX6 [13]): 10.7 upbm affinity estimate (log intensity, higher = more binding, comparable within an allelic series)

GGCCGGAA
binding signal (SIX6 [1]): 9.02 upbm affinity estimate (log intensity, higher = more binding, comparable within an allelic series)
binding signal (SIX6 [2]): 8.91 upbm affinity estimate (log intensity, higher = more binding, comparable within an allelic series)
binding signal (SIX6 [3]): 8.94 upbm affinity estimate (log intensity, higher = more binding, comparable within an allelic series)
binding signal (SIX6 [4]): 9.01 upbm affinity estimate (log intensity, higher = more binding, comparable within an allelic series)
binding signal (SIX6 [5]): 8.98 upbm affinity estimate (log intensity, higher = more binding, comparable within an allelic series)
binding signal (SIX6 [6]): 9 upbm affinity estimate (log intensity, higher = more binding, comparable within an allelic series)
binding signal (SIX6 [7]): 8.95 upbm affinity estimate (log intensity, higher = more binding, comparable within an allelic series)
binding signal (SIX6 [8]): 8.98 upbm affinity estimate (log intensity, higher = more binding, comparable within an allelic series)
binding signal (SIX6 [9]): 9.04 upbm affinity estimate (log intensity, higher = more binding, comparable within an allelic series)
binding signal (SIX6 [10]): 8.94 upbm affinity estimate (log intensity, higher = more binding, comparable within an allelic series)
binding signal (SIX6 [11]): 9.02 upbm affinity estimate (log intensity, higher = more binding, comparable within an allelic series)
binding signal (SIX6 [12]): 8.92 upbm affinity estimate (log intensity, higher = more binding, comparable within an allelic series)
binding signal (SIX6 [13]): 8.95 upbm affinity estimate (log intensity, higher = more binding, comparable within an allelic series)

AGTGTATC
binding signal (SIX6 [1]): 11 upbm affinity estimate (log intensity, higher = more binding, comparable within an allelic series)
binding signal (SIX6 [2]): 10.3 upbm affinity estimate (log intensity, higher = more binding, comparable within an allelic series)
binding signal (SIX6 [3]): 11 upbm affinity estimate (log intensity, higher = more binding, comparable within an allelic series)
binding signal (SIX6 [4]): 9.91 upbm affinity estimate (log intensity, higher = more binding, comparable within an allelic series)
binding signal (SIX6 [5]): 10.7 upbm affinity estimate (log intensity, higher = more binding, comparable within an allelic series)
binding signal (SIX6 [6]): 11 upbm affinity estimate (log intensity, higher = more binding, comparable within an allelic series)
binding signal (SIX6 [7]): 10.4 upbm affinity estimate (log intensity, higher = more binding, comparable within an allelic series)
binding signal (SIX6 [8]): 11.1 upbm affinity estimate (log intensity, higher = more binding, comparable within an allelic series)
binding signal (SIX6 [9]): 11.3 upbm affinity estimate (log intensity, higher = more binding, comparable within an allelic series)
binding signal (SIX6 [10]): 11 upbm affinity estimate (log intensity, higher = more binding, comparable within an allelic series)
binding signal (SIX6 [11]): 10.8 upbm affinity estimate (log intensity, higher = more binding, comparable within an allelic series)
binding signal (SIX6 [12]): 11 upbm affinity estimate (log intensity, higher = more binding, comparable within an allelic series)
binding signal (SIX6 [13]): 10.9 upbm affinity estimate (log intensity, higher = more binding, comparable within an allelic series)

CGCAGAGC
binding signal (SIX6 [1]): 8.98 upbm affinity estimate (log intensity, higher = more binding, comparable within an allelic series)
binding signal (SIX6 [2]): 8.91 upbm affinity estimate (log intensity, higher = more binding, comparable within an allelic series)
binding signal (SIX6 [3]): 8.85 upbm affinity estimate (log intensity, higher = more binding, comparable within an allelic series)
binding signal (SIX6 [4]): 9 upbm affinity estimate (log intensity, higher = more binding, comparable within an allelic series)
binding signal (SIX6 [5]): 8.82 upbm affinity estimate (log intensity, higher = more binding, comparable within an allelic series)
binding signal (SIX6 [6]): 8.9 upbm affinity estimate (log intensity, higher = more binding, comparable within an allelic series)
binding signal (SIX6 [7]): 8.9 upbm affinity estimate (log intensity, higher = more binding, comparable within an allelic series)
binding signal (SIX6 [8]): 8.85 upbm affinity estimate (log intensity, higher = more binding, comparable within an allelic series)
binding signal (SIX6 [9]): 8.88 upbm affinity estimate (log intensity, higher = more binding, comparable within an allelic series)
binding signal (SIX6 [10]): 8.97 upbm affinity estimate (log intensity, higher = more binding, comparable within an allelic series)
binding signal (SIX6 [11]): 9.02 upbm affinity estimate (log intensity, higher = more binding, comparable within an allelic series)
binding signal (SIX6 [12]): 8.83 upbm affinity estimate (log intensity, higher = more binding, comparable within an allelic series)
binding signal (SIX6 [13]): 8.83 upbm affinity estimate (log intensity, higher = more binding, comparable within an allelic series)
binding signal (NKX3-2 [14]): 10.6 upbm affinity estimate (log intensity, higher = more binding, comparable within an allelic series)
binding signal (NKX3-2 [15]): 10.6 upbm affinity estimate (log intensity, higher = more binding, comparable within an allelic series)

GATATCTA
binding signal (SIX6 [1]): 11.1 upbm affinity estimate (log intensity, higher = more binding, comparable within an allelic series)
binding signal (SIX6 [2]): 10.4 upbm affinity estimate (log intensity, higher = more binding, comparable within an allelic series)
binding signal (SIX6 [3]): 11.1 upbm affinity estimate (log intensity, higher = more binding, comparable within an allelic series)
binding signal (SIX6 [4]): 9.98 upbm affinity estimate (log intensity, higher = more binding, comparable within an allelic series)
binding signal (SIX6 [5]): 10.8 upbm affinity estimate (log intensity, higher = more binding, comparable within an allelic series)
binding signal (SIX6 [6]): 10.9 upbm affinity estimate (log intensity, higher = more binding, comparable within an allelic series)
binding signal (SIX6 [7]): 10.3 upbm affinity estimate (log intensity, higher = more binding, comparable within an allelic series)
binding signal (SIX6 [8]): 11.1 upbm affinity estimate (log intensity, higher = more binding, comparable within an allelic series)
binding signal (SIX6 [9]): 11 upbm affinity estimate (log intensity, higher = more binding, comparable within an allelic series)
binding signal (SIX6 [10]): 11 upbm affinity estimate (log intensity, higher = more binding, comparable within an allelic series)
binding signal (SIX6 [11]): 10.9 upbm affinity estimate (log intensity, higher = more binding, comparable within an allelic series)
binding signal (SIX6 [12]): 10.9 upbm affinity estimate (log intensity, higher = more binding, comparable within an allelic series)
binding signal (SIX6 [13]): 10.9 upbm affinity estimate (log intensity, higher = more binding, comparable within an allelic series)
